# Screen size: about 1,300 compounds; about 240 (18%) were called active. Not shown: some 8% with an inconclusive outcome. Only a sample is shown. Potency and affinity values are given separately. Unmarked numbers belong to inactive results. How the calls were made is not given here.
# Experiment: toxicity to human hepatoma HepG2 cells – cell-based, cherry-picked samples, cytotoxicity control, dose response (AID 1159577);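 further: 0% = neutral control wells and -100% = positive control wells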
# Details: HepG2 cytotoxicity counterscreen, plate reader; series mostly up to 19.5 µM; activity change, negative = cytotoxicity: at the top concentration
row,Structure (SMILES),"activity change, negative = cytotoxicity"
1,C[C@@H]1CN([C@@H](C)CO)C(=O)c2cccc(NC(=O)C3CC3)c2O[C@@H]1CN(C)C(=O)Nc1ccc(C(F)(F)F)cc1,-20%
2,COc1cccc(NC(=O)N2[C@H](CO)[C@@H](c3ccccc3)[C@H]2CNCC(C)C)c1,-10.2%
3,O=S(=O)(c1ccccc1)N1C[C@@H]2N[C@H](C1)C2c1ccc(-c2ccc(F)cc2)cc1 (stereo partly specified),-31.9%
4,CC=Cc1ccc2n(c1=O)C[C@@H]1[C@@H](CO)[C@H](C(=O)N3CCC(Cc4ccccc4)CC3)N(CCC)[C@H]21 (mixture of isomers),-14.5%
5,C[C@H](CO)N1C[C@H](C)[C@@H](CN(C)C(=O)Nc2cccc3ccccc23)Oc2ccc(NC(=O)Nc3cccc4ccccc34)cc2CC1=O,27.7%
6,C[C@H](CO)N1C[C@H](C)[C@@H](CN(C)Cc2ccc(Oc3ccccc3)cc2)Oc2ccc(NS(=O)(=O)c3cn(C)cn3)cc2CC1=O,8.5%
7,C[C@@H]1CN([C@H](C)CO)C(=O)c2cc(NC(=O)Nc3ccc(C(F)(F)F)cc3)ccc2O[C@H]1CN(C)C(=O)Nc1cccc2ccccc12,10.9%
8,C[C@H](CO)N1C[C@H](C)[C@H](CN(C)Cc2ccc(Oc3ccccc3)cc2)Oc2ccc(NS(=O)(=O)c3ccc(Cl)cc3)cc2CC1=O,-10.2% [at 21 µM]
9,C[C@H]1CN([C@@H](C)CO)C(=O)c2cc(NC(=O)Nc3cccc4ccccc34)ccc2O[C@@H]1CN(C)Cc1ccc(Oc2ccccc2)cc1,-10.6% [at 21 µM]
10,CO[C@H]1CN(C)C(=O)c2cc(NC(=O)C3CC3)ccc2OC[C@@H](C)N(Cc2cc(F)ccc2F)C[C@H]1C,30.6%
11,O=S(=O)(c1ccccc1)N1CC[C@@H]2[C@H](CO)Nc3ccc(C#CC4CCCCC4)cc3[C@@H]21,-12.5% [at 23.5 µM]
12,COc1ccc2c3c(n(C)c2c1)[C@@H](CO)N(C(=O)C1CCC1)CC31CN(C(=O)Nc2cccc(F)c2)C1,-35.6%
13,COc1cccc(-c2ccc3c(c2)[C@H]2[C@H](CCN2C(=O)C2CCCC2)[C@@H](CO)N3)c1,-10.3%
14,COCC#Cc1ccc([C@@H]2[C@H](CO)N3CCCCN(S(=O)(=O)c4ccc(OC)cc4)C[C@@H]23)cc1,2.6%
15,CCC(=O)N1CC2(C1)CN(Cc1cc(F)ccc1F)[C@@H](CO)c1[nH]c3cc(OC)ccc3c12,-3.61%
16,OC[C@@H]1CC[C@@H]2O[C@H](CCc3ccc(-c4ccc(F)cc4)cc3)[C@H](n3cc(C4CC4)nn3)C[C@@H]2O1,-5.35%
17,CC(C)(C)[S@](=O)N1Cc2cc(C(=O)NCCN3CCCC3)nc(-c3cccc(-c4ccc(C#N)cc4)c3)c2[C@@H]1CCO,-4.11% [at 21 µM]
18,C/C=C/c1ccc([C@H]2[C@@H](CO)N(CC3CCCC3)[C@@H]2CNC(=O)NC(C)C)cc1,7.86% [at 21 µM]

row,Structure (SMILES),"activity change, negative = cytotoxicity"
1,C/C=C/c1ccc([C@H]2[C@@H](C#N)N(C(=O)NC3CCCC3)[C@@H]2CO)cc1,-18.6% [at 21 µM]
2,C/C=C/c1ccccc1[C@@H]1[C@@H](CO)N(S(=O)(=O)c2cccc(F)c2)[C@H]1C#N,-0.51% [at 21 µM]
3,CCc1csc(N2[C@H](C#N)[C@H](c3ccccc3-c3ccc(F)cc3)[C@H]2CO)n1,-13.9%
4,C/C=C/c1ccc([C@H]2[C@@H](CO)N(C(=O)CC)[C@@H]2CNCC2CCCCC2)cc1,-6.29% [at 21 µM]
5,C/C=C/c1ccc([C@H]2[C@@H](CO)N(CC3CCCCC3)[C@@H]2CNC(C)C)cc1,-4.8% [at 21 µM]
6,C[C@@H]1CN([C@@H](C)CO)C(=O)c2cccc(NC(=O)Nc3ccccc3)c2O[C@@H]1CN(C)C(=O)Nc1ccc(F)cc1,11.6%
7,COc1ccc2c3c(n(C)c2c1)[C@@H](CO)N(C(=O)c1ccc(F)cc1)CC31CN(CC2CCOCC2)C1,-6.16%
8,CCCN1C[C@@H](C)[C@H](OC)CN(C)C(=O)c2ccc(NC(=O)c3cccc(F)c3)cc2OC[C@H]1C,9.31%
9,COc1ccc2c3c(n(C)c2c1)[C@@H](CO)N(Cc1ccc(Cl)cc1)CC31CCN(CC2CC2)CC1,-10.4%
10,COc1ccc2c3c(n(C)c2c1)[C@@H](CO)N(C(=O)c1ccccc1)CC31CCN(C(=O)c2ccccc2)CC1,6.24%
11,COc1ccc2c3c(n(C)c2c1)[C@H](CO)N(Cc1ccccc1F)CC31CCN(CC2CC2)CC1,-24.4%
12,COc1ccc2c3c(n(C)c2c1)[C@@H](CO)N(CC1CCCCC1)CC31CCN(Cc2nccs2)CC1,9.04%
13,COc1ccc2c3c(n(C)c2c1)[C@H](CO)N(Cc1ccncc1)CC31CCN(C(=O)Cc2ccncc2)CC1,9.18% [at 18 µM]
14,COc1ccc2c3c(n(C)c2c1)[C@H](CO)N(C(=O)c1ccccc1)CC31CCN(C(=O)c2ccccc2)CC1,28.5%
15,CCC(=O)N1CCC2(CC1)CN(Cc1cccc(Cl)c1)[C@H](CO)c1c2c2ccc(OC)cc2n1C,-4.12%
16,COc1ccc2c3c(n(C)c2c1)[C@@H](CO)N(Cc1ccccc1F)CC31CCN(CC2CC2)CC1,-22.2%
17,COc1ccc(-c2ccccc2[C@H]2[C@@H](CO)N(C(=O)C3CCOCC3)[C@H]2C#N)cc1,10.6%
18,COc1ccc2c3c(n(C)c2c1)[C@H](CO)N(Cc1cccnc1)CC31CN(C(=O)NC(C)C)C1,-0.752%

# From PubChem BioAssay AID1159577 (Broad Institute, 2015)
